Laboratory results from PubChem BioAssay AID1851 (National Center for Advancing Translational Sciences (NCATS), 2009).
About 2,600 (16%) of roughly 16,000 compounds were called active. Roughly 20% stayed inconclusive and do not appear here. Calls follow the shape of the dose curve; as a rule, active = well fitted curve in the direction sought with a large enough effect; inconclusive = small, poorly fitted or top-dose-only effect, or effect the other way; inactive = no such curve, though single readings can be large or run the other way. Only a sample is shown.

Target: Cytochrome P450 2D6 (Homo sapiens) (UniProt P10635)
Assay: Cytochrome panel assay with activity outcomes
Settings: recombinant CYP, pro-luciferin dealkylation, luminescence, p450-cyp2d6; series mostly up to 57.1 µM
% is scaled to controls: 0 for no effect and ±100 for the full control effect.

Cytochrome P450 2D6 (Homo sapiens), sequence (P10635 whole entry, looked up): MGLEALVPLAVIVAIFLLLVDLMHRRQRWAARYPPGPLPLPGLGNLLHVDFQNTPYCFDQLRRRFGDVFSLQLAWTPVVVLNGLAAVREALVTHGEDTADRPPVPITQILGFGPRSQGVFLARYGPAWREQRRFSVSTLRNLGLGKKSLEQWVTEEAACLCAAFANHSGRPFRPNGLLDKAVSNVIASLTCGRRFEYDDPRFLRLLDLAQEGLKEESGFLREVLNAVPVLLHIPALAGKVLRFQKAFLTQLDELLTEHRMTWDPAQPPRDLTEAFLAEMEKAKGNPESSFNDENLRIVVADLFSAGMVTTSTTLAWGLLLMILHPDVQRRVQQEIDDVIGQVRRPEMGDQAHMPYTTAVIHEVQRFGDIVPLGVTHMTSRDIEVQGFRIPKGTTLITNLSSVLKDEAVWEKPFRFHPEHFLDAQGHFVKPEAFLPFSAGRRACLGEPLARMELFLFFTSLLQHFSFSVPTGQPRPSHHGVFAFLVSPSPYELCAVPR

AC50, inactive:
Cc1nc(SCC(=O)Nc2ccc(N3CCOCC3)cc2)nc(C)c1C
CC(/C=N\NC(=O)Cn1c(C)nc2ccccc21)=C\c1ccccc1
O=C(Nc1cccc(C(=O)Nc2ccc(S(=O)(=O)O)c3cc(S(=O)(=O)O)cc(S(=O)(=O)O)c23)c1)Nc1cccc(C(=O)Nc2ccc(S(=O)(=O)O)c3cc(S(=O)(=O)O)cc(S(=O)(=O)O)c23)c1
CCOc1ccc(NC(=O)Cn2nnc(C(=O)NCc3ccccc3OC)c2N)cc1
CC1(C(=O)CSc2nc3ccccc3s2)CCC(=O)O1 (stereo not drawn)
Cc1cccc(C(=O)N/N=C/c2ccc(OCC(=O)N3CCCCC3)cc2)c1
CCOc1[nH]n(-c2ccc(Cl)cc2)c(=O)c1C=Nc1ccc(O)cc1
CCN1C(=O)C=CC1=O
O=C(N/N=C/C1CCCCC1)c1ccccn1
O=C(Cc1ccccc1)NC1CCN(S(=O)(=O)c2ccc(C(=O)O)cc2)CC1
CCOC(=O)N1CCN(c2nc(-c3cccs3)cc(C(F)(F)F)n2)CC1
CCOC(=O)Cc1csc(NC(=O)c2ccc(Cl)nc2)n1
COCC(=O)N1CCC2(CC1)CCN(c1ncccn1)CC2
Cc1cccc(C)c1NC(=O)C[N+](C)(C)C
CC(=O)NCCNc1nc(-c2ccc(C(=O)N(C)C)cc2)nc2ccccc12
CC(=O)c1c(C(C)=O)c(C)n(NC(=O)c2ccncc2)c1C
CCn1c2ccccc2c2cc(NC(=O)C(C)Oc3ccc(OC)cc3)ccc21 (stereo not drawn)
Nc1cc(N)nc(SCC(=O)c2ccccc2)n1
CC(=O)[C@@H]1CC[C@@H]2[C@@H]3C[C@H](C)C4=CC(=O)CC[C@@]4(C)[C@H]3[C@H](O)C[C@]21C
COCCn1c(=O)c(-c2cccs2)nc2cnc(Oc3ccc(OC)cc3)nc21
CN1CCN(c2ncc3nc(-c4ccccc4)c(=O)n(Cc4cccs4)c3n2)CC1
O=C(CN1CCCC1)N/N=C/c1ccc(-c2cccc(Cl)c2)o1
O=c1c(-c2ccccc2)nc2cnc(N3CCNCC3)nc2n1C1CC1
COc1ccc(C(=O)Nc2ccc(F)cc2F)cc1OC
CCNc1ncc2nc(C)c(=O)n(Cc3ccc(F)cc3)c2n1
C=CCN=C1CC(C)(C)CC(=O)/C1=C(\O)c1ccccc1
CCS(=O)(=O)N1CCC(C(=O)NCC2CCCO2)CC1 (stereo not drawn)
COC(=O)c1cc2c(ccn2-c2ccc(F)cc2)n1C(C)C
O=C(NNC(=O)c1cccnc1)Nc1cccc2ccccc12
COC(=O)[C@@]1(Cc2ccc(F)cc2)[C@H]2c3cc(C(=O)N4CCCC4)n(CCc4c[nH]c5ccccc45)c3C[C@H]2CN1C(=O)c1ccccc1
Cc1ccccc1S(=O)(=O)Oc1ccccc1C(=O)Oc1ccccc1
CC(C)CC(c1nnnn1C(C)C)N1CCN(c2ccccc2)CC1 (stereo not drawn)
O=C(CSc1ccccc1)Nc1ccc(N2CCN(c3ccccc3)CC2)c(F)c1
CCN(CC)C(=O)C(=O)N/N=C/c1cccc(Br)c1
COc1ccc(/C(C#N)=C/c2c(-c3ccc(Cl)cc3)nc3c(C)cccn23)cc1
COc1cc(/C=C2/C(=N)N3OC(C)=CC3=NC2=O)ccc1OCCOc1ccc(C)cc1
COc1ccc2cc3cc(C(=O)NCCCN4CCOCC4)oc3nc2c1
O=C(Nc1ccccc1C(=O)NCC1CCCO1)c1ccc(Cl)cc1Cl (stereo not drawn)
COC(=O)N1CCC[C@@]2(CCN(c3ncccn3)C2)C1
CN(Cc1ccccc1)c1nc(-c2ccc([N+](=O)[O-])cc2)nc2ccccc12
CCOC(=O)c1c(NC(=O)CCC(=O)N2CCOCC2)sc2c1CC(C)(C)OC2
Cc1cn2c(-c3ccncc3)nnc2s1
CCCOc1ccc(C2C(=O)N(C3CCCCC3)CC(=O)N2C2CC2)cc1OC (stereo not drawn)
CC1CN(C(NC(=O)C(C)(C)C)C(Cl)(Cl)Cl)CC(C)O1 (stereo not drawn)
COc1ccc(/C=C2\CCCC3C2=NN(C(=O)c2ccco2)C3c2ccc(OC)c(OC)c2)cc1OC (stereo not drawn)
N[C@@H](C(=O)O)c1ccc(O)c(C(=O)O)c1
Nc1ccc(CCNc2ncnc3c2ncn3[C@@H]2O[C@@H](CO)[C@H](O)[C@@H]2O)cc1
Cc1ccc(OCC(O)CNC(=O)c2ccccc2C(=O)O)cc1 (stereo not drawn)
CCOC(=O)C1=C(C)NC(=O)NC1c1ccoc1 (stereo not drawn)
CCC(C)NS(=O)(=O)c1ccc(OCC(=O)NCC2CCCO2)cc1 (stereo not drawn)
CN1CCCC2(CCN(C(=O)c3cccn3C)CC2)C1
COc1ccc(CNC(=O)c2cnc(C)cn2)cc1
Cc1ccccc1OCC(O)Cn1c(NCc2ccccc2)nc2c1c(=O)[nH]c(=O)n2C (stereo not drawn)
CCCCC(=O)NC(=S)Nc1cccc(NC(=O)CC)c1
Cc1cccc(CSc2cccc3cccnc23)c1
COC1(OC)N=C(NC(=O)Nc2ccccc2)C2(C#N)C(c3ccccc3)C12C#N (stereo not drawn)
COCCn1c(=O)c(-c2cccc(C#N)c2)nc2cnc(Oc3ccccc3)nc21
CCOC(=O)N/N=C(/C)c1ccc([N+](=O)[O-])o1
Cc1cc(NC(=O)c2cc(C(C)C)on2)no1
N#CCCn1c(=O)c(-c2cc(F)cc(F)c2)nc2cnc(OCc3ccccc3)nc21
N=C(N)SCCN
O=C(/C=C/c1cc2c(cc1Br)OCO2)NCc1ccc(Cl)cc1
O=C(Nc1cnn(Cc2ccc(Cl)cc2Cl)c1)c1cc(-c2cccs2)on1
CC(=O)N(C[C@@H](C)C(=O)O)c1c(I)cc(I)c(N)c1I
Cc1ccc(CCN2CC(C(=O)NCCN3CCOCC3)CC2=O)cc1 (stereo not drawn)
C[C@@](N)(Cc1ccc(O)c(O)c1)C(=O)O
CCOc1ccccc1NC(=O)C(=O)NCC1CCCN1CC (stereo not drawn)
Cc1ccc(-c2csc(NC(=S)NC(=O)/C=C/c3ccco3)n2)cc1
O=C(O)/C=C\c1ccc(O)c(O)c1
OC(CN1CCCCC1)CN1CCCCC1
CCCSc1nc(SCC(=O)NCc2ccccc2)c2c3c(sc2n1)COC(C)(CC)C3 (stereo not drawn)
O=C(NCc1cc(F)cc2c1OCCO2)[C@H]1C[C@@H]1[C@H](NP(=O)(c1ccccc1)c1ccccc1)c1ccccc1
CSc1n[nH]c(-c2sccc2OCc2ccc(C)cc2)n1
Cc1cccc(C)c1NC(=O)CCN1C(=O)C2C3CCC(C3)C2C1=O (stereo not drawn)
COC(Cn1c(C)c(C(C)=O)c(C(C)=O)c1C)OC
N[C@H](CCCP(=O)(O)O)C(=O)O
COC(=O)c1cc(C#N)c(NCc2ccc(Cl)cc2Cl)nc1C
CCc1ccc(N(C(=O)c2csnn2)C(C(=O)NC(C)(C)C)c2ccncc2)cc1 (stereo not drawn)

AC50, active:
Cc1ccc(C)c(NC(=O)C2C3CCCC2C3c2ccccc2)c1 (stereo not drawn) 2.82 µM
Cc1cc(C)c(S(=O)(=O)NCC2CCC(C(=O)NCc3ccc4c(c3)OCO4)CC2)c(C)c1 (stereo not drawn) 12.6 µM
Cc1ccc(N=Cc2cc(C)n(C3CCCC3)c2C)cc1 15.8 µM
c1ccc(CN(CC2=NCCN2)c2ccccc2)cc1 2.51 µM
COc1cccc(-c2nccc(N(C)Cc3ccco3)n2)c1 1.26 µM
CCc1c(C)nc2ccc(Br)cc2c1Cl 12.6 µM
O=C(Nc1cccnc1)c1ccc2snnc2c1 15.8 µM
O=C(CN1CCN(c2ncccn2)CC1)NCCC1=CCCCC1 2.82 µM
Cc1nn(-c2ccc(F)cc2)c(C)c1NS(=O)(=O)c1ccc2ccccc2c1 11.2 µM
Clc1ccccc1-c1ccc2ncnc(NCc3cccnc3)c2c1 6.31 µM
O=S(=O)(Nc1ccc(Cc2ccncc2)cc1)c1ccc(Br)cc1 0.631 µM
Cc1cccc(CNc2nc(-c3ccccc3CN(C)C)nc3ccccc23)c1 12.6 µM
CN(Cc1ccco1)c1nc(-c2ccoc2)nc2ccccc12 15.8 µM
CCCn1nc2cc(C(=O)NCCCCc3ccccc3)ccc2c1OCC 7.94 µM
COc1ccc(CNc2ncncc2-c2ccccc2OC)c(OC)c1 12.6 µM
COc1ccc2[nH]cc(CCNc3ccnc(-c4ccc(N(C)C)cc4)n3)c2c1 10 µM
COc1ccccc1CNc1ccnc(-c2ccc(N(C)C)cc2)n1 0.501 µM
CCOc1ccc(N2C(=O)C3C4C=CC(CC4)C3C2=O)c([N+](=O)[O-])c1 (stereo not drawn) 11.2 µM
CCOC(=O)c1c(NC(=O)CSc2nnc(C)s2)sc2c1CCCCC2 7.94 µM
CN(C)CCCN1c2ccc3ccccc3c2Sc2cccc(Cl)c21 0.501 µM
CN(C)c1ccc(-c2nc(NCc3cccnc3)c3ccccc3n2)cc1 7.94 µM
NCCSCc1ccccc1Cl 3.16 µM
c1csc(CNc2cc(-c3ccoc3)ncn2)c1 15.8 µM

activity, negative = inhibition, inactive:
CCCc1ncc(C[n+]2ccccc2C)c(N)n1 -3.66% [at 25.6 µM]
CC(=O)OC[C@@H]1O[C@H](C/C=N\OC[C@@H](C)[C@H](OCc2ccccc2)C(C)C)C=C[C@@H]1OC(C)=O -1.74% [at 11.4 µM]
C[C@H]1/C=C\CC(=O)OC[C@H](C)C(=O)N2CCC[C@@H]2C(=O)OC1 -8.94% [at 11.4 µM]
CCOC(=O)C1=C(C)NC(=O)N[C@@H]1c1coc2cc(C)cc(C)c2c1=O 0.866% [at 11.4 µM]
CO[C@]1(NC(=O)[C@H](C(=O)O)c2ccc(O)cc2)C(=O)N2C(C(=O)O)=C(CSc3nnnn3C)CO[C@H]21 -2.15% [at 25.6 µM]
CC(=O)Oc1ccccc1C(=O)Oc1ccccc1C(=O)O 1.36% [at 25.6 µM]
CC[C@@]1(O)C(=O)OCc2c1cc1n(c2=O)Cc2cc3c(CN(C)C)c(O)ccc3nc2-1 -7.02% [at 11.4 µM]
Cc1ccc(S(=O)(=O)N[C@H]2COC(=O)[C@H](C)COC(=O)[C@H](C)NC(=O)C/C=C\[C@H]2C)cc1 12.2% [at 11.4 µM]
COc1ccc(C[C@H](N)C(=O)N[C@@H]2[C@H](O)[C@H](n3cnc4c(N(C)C)ncnc43)O[C@@H]2CO)cc1 2.91% [at 25.6 µM]
c1ccc2c(c1)C(=Nc1ccc(N=C3c4ccccc4-c4ccccc43)cc1)c1ccccc1-2 -8.16% [at 11.4 µM]
CN(C)Cc1cc(Cl)c(O)c(CN(C)C)c1 -14% [at 11.4 µM]
C[N+]1(C)CCO[C@](O)(c2ccccc2)C1 0.284% [at 11.4 µM]
